According to PubChem BioAssay AID1159580 (chemical genetic matrix, 2015):
“And” between values parts separate entries of the source, which are not always exact repeats. Equal entries are not always repeated. The campaign covered roughly 5,500 compounds. About 2,000 (36%) were called active. About 18% were inconclusive and are not listed. Rule as the data show it: active = normalized growth mostly below about 0.91 (no sharp cut-off); inconclusive = no clear call, values can overlap the other calls; inactive = mostly above about 0.92. The list shows a part of the results.

Test: chemical genetic growth profiling, strain panel (AID 1159580);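 also: tested at 20 µM; growth read once vehicle control cultures reached saturation at 30 °C; 1 = growth at the plate median or of vehicle wells; lower values mean less growth of the strain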
Settings: S. cerevisiae deletion strains, growth OD

Measured: normalized growth

Nc1nc2ncc(=O)[nH]c2c(=O)[nH]1
inactive: locus YAL013W, strain DEP1, hits give low values 1 | locus YAL021C, strain ccr4, hits give low values 0.978 | locus YAL026C, strain drs2, hits give low values 0.999 | locus YAL030W, strain snc1, hits give low values 0.98 | locus YBL061C, strain skt5, hits give low values 0.973 | locus YBR009C, strain hhf1, hits give low values 0.995 | locus YBR021W, strain FUR4, hits give low values 0.99 | locus YBR023C, strain chs3, hits give low values 0.979 | locus YBR171W, strain sec66, hits give low values 0.983 | locus YBR229C, strain ROT2, hits give low values 1 | locus YBR231C, strain swc5, hits give low values 0.989 | locus YBR279W, strain paf1, hits give low values 0.984 | locus YCL011C, strain gbp2, hits give low values 0.989 | locus YCL016C, strain dcc1, hits give low values 0.976 | locus YCL029C, strain bik1, hits give low values 0.989 | locus YCL061C, strain MRC1, hits give low values 0.977 | locus YCL069W, strain vba3, hits give low values 0.989 | locus YCR088W, strain abp1, hits give low values 0.972 | locus YDL005C, strain med2, hits give low values 0.965 | locus YDL035C, strain GPR1, hits give low values 1.01 | locus YDL040C, strain nat1, hits give low values 0.986 | locus YDL074C, strain BRE1, hits give low values 1.06 | locus YDL101C, strain DUN1, hits give low values 1 | locus YDL134C, strain PPH21, hits give low values 1 | locus YDL185W, strain tfp1, hits give low values 0.975 | locus YDL192W, strain arf1, hits give low values 0.989 | locus YDR001C, strain nth1, hits give low values 0.972 | locus YDR069C, strain doa4, hits give low values 1.01 | locus YDR101C, strain arx1, hits give low values 0.998 | locus YDR137W, strain rgp1, hits give low values 0.971 | locus YDR150W, strain NUM1, hits give low values 0.997 | locus YDR159W, strain sac3, hits give low values 0.973 | locus YDR162C, strain NBP2, hits give low values 1.01 | locus YDR195W, strain ref2 0.949 | locus YDR297W, strain sur2, hits give low values 0.982 | locus YDR318W, strain mcm21, hits give low values 0.993 | locus YDR334W, strain swr1, hits give low values 0.98 | locus YDR335W, strain msn5, hits give low values 0.978 | locus YDR388W, hits give low values 0.985 | locus YDR392W, strain spt3, hits give low values 0.927 | locus YDR502C, strain sam2, hits give low values 0.996 | locus YEL003W, strain gim4, hits give low values 0.981 | locus YEL037C, strain rad23, hits give low values 0.995 | locus YEL061C, strain CIN8 (second series), hits give low values 0.976 | locus YEL061C, strain CIN8, hits give low values 1 | locus YER015W, strain faa2, hits give low values 1 | locus YER016W, strain bim1, hits give low values 0.984 | locus YER110C, hits give low values 0.976 | locus YER111C, strain swi4, hits give low values 0.957 | locus YER155C, strain BEM2 (second series), hits give low values 0.985 | locus YER155C, strain BEM2, hits give low values 0.993 | locus YER167W, strain BCK2, hits give low values 0.994 | locus YFR010W, strain ubp6, hits give low values 0.977 | locus YGL078C, strain dbp3, hits give low values 0.976 | locus YGL086W, strain mad1, hits give low values 0.989 | locus YGL167C, strain pmr1, hits give low values 0.968 | locus YGL173C, strain kem1, hits give low values 0.981 | locus YGL227W, strain vid30, hits give low values 0.988 | locus YGL240W, strain doc1, hits give low values 1 | locus YGL248W, strain PDE1, hits give low values 1.01 | locus YGL253W, strain hxk2, hits give low values 0.976 | locus YGR078C, strain PAC10, hits give low values 1.03 | locus YGR135W, strain pre9, hits give low values 1.02 | locus YGR229C, strain SMI1, hits give low values 1.04 | locus YGR252W, strain gcn5, hits give low values 1.01 | locus YHR013C, strain ard1, hits give low values 0.946 | locus YHR027C, strain rpn1, hits give low values 0.98 | locus YHR030C, strain SLT2, hits give low values 1 and 0.966 | locus YHR079C, strain IRE1 (second series), hits give low values 0.997 | locus YHR079C, strain IRE1, hits give low values 0.967 | locus YHR094C, strain hxt1, hits give low values 0.965 | locus YHR129C, strain ARP1, hits give low values 1 | locus YHR142W, strain chs7, hits give low values 0.941 | locus YHR200W, strain rpn10, hits give low values 0.988 | locus YIL066C, strain RNR3, hits give low values 1.01 | locus YIL073C, strain SPO22, hits give low values 0.921 | locus YIL125W, strain kgd1, hits give low values 0.981 | locus YIR030C, strain dcg1, hits give low values 0.994 | locus YJL092W, strain hpr5, hits give low values 0.976 | locus YJL095W, strain BCK1 (second series), hits give low values 0.98 | locus YJL095W, strain BCK1, hits give low values 1.06 and 0.983 | locus YJL115W, strain asf1, hits give low values 0.977 | locus YJL129C, strain trk1, hits give low values 0.953 | locus YJL134W, strain LCB3, hits give low values 0.997 | locus YJL154C, strain vps35, hits give low values 0.971 | locus YJL164C, strain tpk1, hits give low values 0.979 | locus YJL166W, strain qcr8, hits give low values 0.982 | locus YJL168C, strain set2, hits give low values 0.988 | locus YJL187C, strain SWE1 (second series), hits give low values 0.999 | locus YJL187C, strain SWE1, hits give low values 0.976 | locus YJR043C, strain POL32, hits give low values 1.01 | locus YJR066W, strain TOR1, hits give low values 0.945
